Inconclusive results are not listed. Active and inactive are the calls of the source.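 The calls were made as follows, unless noted: active = growth inhibition above 25% in both replicates, a cutoff set 3 SD above the mean; inconclusive = above 25% in only one replicate; inactive = the rest.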
Assays:
[1] = reducers of endogenous Her2 protein level, primary screen, SKBR3 breast tumor cells, AlphaScreen, ATP viability (AID 461;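 active = Her2 level under about 52% in both replicate screens, with viability over 70% of control, limit read from the data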;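 as to Her2 level: lower value means less Her2 protein in the cells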;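 as to viability: percent of carrier control wells set as 100% viability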); conditions: 18-24 h, measured here: SKBR3 viability, ATP luminescence, at 10 µM
[2] = molecular target: Receptor tyrosine-protein kinase erbB-2 (Homo sapiens) (UniProt P04626); experiment: as above; conditions: 18-24 h, at 10 µM, stronger effect = lower value
[3] = SK-BR-3 cell growth inhibitors, pilot screen, 24 h, human (AID 572;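 active = viability at or below 10% of carrier control in both of two separate runs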;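 also: compound exposure lasted between 18 and 24 h rather than exactly 24 h; 100% = carrier-treated control wells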); conditions: SK-BR-3 viability, CellTiter-Glo luminescence, at 10 µM, stronger effect = lower value
[4] = HUVEC growth inhibition – cell-based, human, primary screen (AID 575;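 active = viability at or below 30% in both replicate assays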;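 also: 100% = median of untreated cell wells with 0.1% DMSO on each plate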); conditions: HUVEC proliferation, CellTiter-Glo luminescence, 72 h; at 10 µM; stronger effect = lower value
[5] = growth inhibitors of H69AR lung tumor, primary screen, human, duplicate replicates (AID 580;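 active = viability at or under a set limit in both replicates, limit being median viability minus 3 SD, cut at about 48% in these data, passing the limit was not always enough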;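 also: 100% = mean luminescence of untreated wells and 0% = no signal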); conditions: H69AR lung tumor cells viability, ATP luminescence, 72 h; at 10 µM; stronger effect = lower value
[6] = reversal of MRP1-mediated doxorubicin resistance, pilot screen, H69AR cells, doxorubicin co-treatment (AID 601;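 active = viability loss from added drug above about 55%, and viability with drug at most 40%, in both replicates, limit read from the data, passing the limit was not always enough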); conditions: CellTiter-Glo, 72 h, at 10 µM; for differential viability (reversal): stronger effect = higher value
[7] = 384-well plate pilot, post-Golgi transport modulator project, inhibition of yeast transport mutant growth (AID 636; in the data active = inhibition above about 31%); conditions: absorbance 615 nm, about 18 h, stronger effect = higher value
[8] = growth suppression of yeast trafficking mutant, preliminary HTS, modulators of trafficking downstream of Golgi apparatus project, 1536-format plate, OD 615 nm (AID 637; in the data active = inhibition above about 30%); conditions: yeast transport mutant growth, absorbance 615 nm, 18 h; stronger effect = higher value
[9] = OD615 S. cerevisiae growth inhibition, permissive medium, pilot counter-assay, permissive growth control for S. cerevisiae lifespan shortening project (AID 705); conditions: OD615, 24 h, at 10 µM, stronger effect = higher value
[10] = Restrictive medium S. cerevisiae growth inhibition, OD615, pilot screen of yeast lifespan reduction project, restrictive growth control (AID 706;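 active = growth inhibition above a set limit, 3 SD over mean compound inhibition, in both replicates, cut at about 43% in these data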;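 also: modified DeaD lifespan yeast strain shifted to restrictive glucose medium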); conditions: OD615, 48 h, at 10 µM, stronger effect = higher value
[11] = viability gain of MRP-1-high H69AR cells under doxorubicin, pilot screen, MRP-1 activator project, CellTiter-Glo, duplicate (AID 807;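 active = viability increase at or above a cutoff of the median across tested compounds plus 3 SD, cut at about 8.5% in these data, passing the limit was not always enough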;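 also: compound pretreatment 18-22 h then 72 h combined with doxorubicin; 0% = doxorubicin alone and 100% = vehicle without doxorubicin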); conditions: H69AR viability with doxorubicin, CellTiter-Glo luminescence; at 10 µM; stronger effect = higher value
[12] = growth suppression of beta-catenin knockout HCT116, pilot screen, human colon tumor cells (AID 823;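 active = cell viability at or below a set limit in both duplicate runs, the limit being the all-compound median minus 4 SD, cut at about 23% in these data, passing the limit was not always enough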;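 also: 0% = wells killed by 20 µM Hyamine and 100% = untreated DMSO cell wells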); conditions: CellTiter-Glo, 60 h, at 10 µM, stronger effect = lower value
[13] = growth suppression of PTEN-deleted HCT116, pilot screen, cell-based, HCT116 clonal line, CellTiter-Glo (AID 824;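 active = viability at or below 27.92% in each of two runs, the all-compound median minus 4 SD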;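 also: 0% = 20 µM Hyamine control and 100% = vehicle cell control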); conditions: 60 h, at 10 µM, stronger effect = lower value
[14] = inhibitors of the yeast RAM network, pilot screen, dse1pr::URA3 reporter, 5-FOA selection (AID 869;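 active = inhibition over a set limit, the all-compound mean plus 3 SD, in both replicate runs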;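 also: 0% = DMSO wells with no growth and 100% = 10 µM 1-NA-PP1 with full growth; RAM network block rescues cells from 5-FOA so hits raise OD615 growth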); conditions: S. cerevisiae dse1pr::URA3 5-FOA growth, OD615, 2 d; at 10 µM; stronger effect = higher value; strain carries analog-sensitive mutant Cbk1 kinase
[15] = RAM signaling pathway blockade in yeast – S. cerevisiae, Pdr1DBD-CYC8 efflux-inhibited sensitized strain, primary screen (AID 1298;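 active = RAM network inhibition above 8.4% in each of two replicates, 3 SD over the compound average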;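 also: 0% = DMSO untreated cells without growth and 100% = 10 µM 1-NA-PP1 full growth; higher means more yeast growth rescued from 5-FOA killing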); conditions: S. cerevisiae cbk1-as DSE1-URA3 strain, 5-FOA growth OD615, 2 d; at 50 µM; stronger effect = higher value
[16] = H69AR cells + 2 uM doxorubicin, measured here: viability with 2 uM doxorubicin, stronger effect = lower value
[17] = H69AR cells, compound alone cytotoxicity

Sequence of Receptor tyrosine-protein kinase erbB-2 (Homo sapiens) (P04626 whole entry, looked up): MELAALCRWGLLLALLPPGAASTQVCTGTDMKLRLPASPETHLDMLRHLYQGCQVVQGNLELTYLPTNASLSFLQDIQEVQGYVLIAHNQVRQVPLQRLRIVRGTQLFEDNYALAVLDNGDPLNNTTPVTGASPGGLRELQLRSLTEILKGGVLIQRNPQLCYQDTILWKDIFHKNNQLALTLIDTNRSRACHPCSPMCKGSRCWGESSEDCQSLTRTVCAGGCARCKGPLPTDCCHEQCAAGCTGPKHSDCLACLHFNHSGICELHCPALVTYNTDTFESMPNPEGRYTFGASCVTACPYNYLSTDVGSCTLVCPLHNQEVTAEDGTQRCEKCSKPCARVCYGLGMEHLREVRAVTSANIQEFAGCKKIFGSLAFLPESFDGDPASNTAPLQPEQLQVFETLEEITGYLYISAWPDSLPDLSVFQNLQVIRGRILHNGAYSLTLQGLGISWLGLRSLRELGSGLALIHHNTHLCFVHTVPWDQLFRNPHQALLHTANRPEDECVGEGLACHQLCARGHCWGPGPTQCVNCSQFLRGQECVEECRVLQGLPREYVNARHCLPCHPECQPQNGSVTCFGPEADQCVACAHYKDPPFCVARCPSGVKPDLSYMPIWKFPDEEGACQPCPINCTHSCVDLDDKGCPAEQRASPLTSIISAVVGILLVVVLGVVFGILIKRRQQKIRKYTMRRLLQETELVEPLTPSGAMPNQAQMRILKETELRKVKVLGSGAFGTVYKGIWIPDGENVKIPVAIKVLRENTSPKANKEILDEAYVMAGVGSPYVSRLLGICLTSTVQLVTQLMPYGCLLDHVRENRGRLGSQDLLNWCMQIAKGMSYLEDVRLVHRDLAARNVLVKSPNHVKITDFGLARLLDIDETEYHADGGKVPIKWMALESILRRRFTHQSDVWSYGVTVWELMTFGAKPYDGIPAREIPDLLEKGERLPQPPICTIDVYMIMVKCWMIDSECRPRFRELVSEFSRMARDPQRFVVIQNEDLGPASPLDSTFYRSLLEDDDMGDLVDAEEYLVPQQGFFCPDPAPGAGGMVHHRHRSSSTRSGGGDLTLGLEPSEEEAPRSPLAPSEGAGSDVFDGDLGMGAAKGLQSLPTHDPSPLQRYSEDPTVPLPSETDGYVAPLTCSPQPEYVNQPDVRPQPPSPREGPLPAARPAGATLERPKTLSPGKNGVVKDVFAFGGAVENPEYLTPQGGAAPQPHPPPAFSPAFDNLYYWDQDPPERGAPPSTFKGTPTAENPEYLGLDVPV

COc1ccc(S(=O)(=O)N2CCCC2C(=O)Nc2ccc(O)cc2)cc1 (stereo not given)
inactive: Her2 level [2] 106% | viability [3] 93.5% | viability [4] 92.6% | viability [5] 98.4% | differential viability (reversal) ([6]; H69AR cells + 2 uM doxorubicin) 3.97% | inhibition [7] 0.13% | inhibition [8] -4.92% | growth inhibition [9] -1.65% | growth inhibition [10] 2.76% | viability increase [11] -0.78% | viability [12] 108% | viability [13] 108% | inhibition [14] 1.98% | RAM network inhibition [15] 4.8%
93.5%: viability [1]
98.4%: viability [6, 17]
94.4%: viability [6, 16]

COc1ccc(NC(=O)C2CCCCN2S(=O)(=O)c2ccc(F)cc2)cc1 (stereo not given)
inactive: Her2 level [2] 93% | viability [3] 91% | viability [4] 91.4% | viability [5] 89.2% | differential viability (reversal) ([6]; H69AR cells + 2 uM doxorubicin) -12.1% | inhibition [7] -7.47% | inhibition [8] 1% | growth inhibition [9] -18.5% | growth inhibition [10] -18.4% | viability increase [11] -1.3% | viability [12] 83.5% | viability [13] 88% | inhibition [14] 1.19% | RAM network inhibition [15] 5.45%
91%: viability [1]
89.2%: viability [6, 17]
101%: viability [6, 16]

CCCOc1ccc(C2C(C(=O)OC)=CN(CCOC)C=C2C(=O)OC)cc1
inactive: Her2 level [2] 92% | viability [3] 89% | viability [4] 96.4% | viability [5] 90.4% | differential viability (reversal) ([6]; H69AR cells + 2 uM doxorubicin) -2.27% | inhibition [7] -3.12% | inhibition [8] 3.11% | growth inhibition [9] -11.5% | growth inhibition [10] 12.8% | viability increase [11] -2.37% | viability [12] 81.5% | viability [13] 84.4% | inhibition [14] 2.16% | RAM network inhibition [15] 5.46%
89%: viability [1]
92.7%: viability [6, 16]
90.4%: viability [6, 17]

CC(C)n1c(CN2CCN(C)CC2)nc2c1c(=O)n(C)c(=O)n2C
98.5%: viability [6, 17]
inactive: Her2 level [2] 86% | viability [3] 95.5% | viability [4] 93.8% | viability [5] 98.5% | differential viability (reversal) ([6]; H69AR cells + 2 uM doxorubicin) 9.28% | inhibition [7] -7.57% | inhibition [8] 1.8% | growth inhibition [9] -7.82% | growth inhibition [10] 4.92% | viability increase [11] 0.07% | viability [12] 101% | viability [13] 103% | inhibition [14] 0.885% | RAM network inhibition [15] 5.22%
89.2%: viability [6, 16]
95.5%: viability [1]

CCN1CCN(c2nc(C)nc3c2sc(=S)n3C)CC1
90%: viability [6, 17]
91.3%: viability [6, 16]
inactive: Her2 level [2] 104% | viability [3] 100% | viability [4] 69.6% | viability [5] 90% | differential viability (reversal) ([6]; H69AR cells + 2 uM doxorubicin) -1.33% | inhibition [7] -3.73% | inhibition [8] 0.5% | growth inhibition [9] -11.2% | growth inhibition [10] -5.22% | viability increase [11] -2.66% | viability [12] 102% | viability [13] 92.6% | inhibition [14] 1.04% | RAM network inhibition [15] 1%
100%: viability [1]

CCOc1ccc(Cn2nnc(C(=O)Nc3cc(C)cc(C)c3)c2N)cc1
inactive: Her2 level [2] 90.5% | viability [3] 89.5% | viability [4] 80.4% | viability [5] 86.2% | differential viability (reversal) ([6]; H69AR cells + 2 uM doxorubicin) 7.9% | inhibition [7] 0% | inhibition [8] -3.28% | growth inhibition [9] -7.71% | growth inhibition [10] 1.04% | viability increase [11] -3.02% | viability [12] 73% | viability [13] 77.8% | inhibition [14] 3.23% | RAM network inhibition [15] 8.35%
86.2%: viability [6, 17]
78.3%: viability [6, 16]
89.5%: viability [1]

COc1cccc(C2=NOC(C(=O)N3CCN(c4ccccc4)CC3)C2)c1OC (stereo not given)
inactive: Her2 level [2] 97.5% | viability [3] 104% | viability [4] 95.9% | viability [5] 86.5% | differential viability (reversal) ([6]; H69AR cells + 2 uM doxorubicin) -12% | inhibition [7] -6.13% | inhibition [8] 0% | growth inhibition [9] -7.02% | growth inhibition [10] -5.35% | viability increase [11] 2.2% | viability [12] 93.6% | viability [13] 96.5% | inhibition [14] -0.58% | RAM network inhibition [15] 1%
86.5%: viability [6, 17]
104%: viability [1]
98.5%: viability [6, 16]

COc1ccc(C2CC(c3cccc(C)c3)n3ncnc3N2)cc1 (stereo not given)
91.4%: viability [6, 17]
inactive: Her2 level [2] 89% | viability [3] 87.5% | viability [4] 88.8% | viability [5] 91.4% | differential viability (reversal) ([6]; H69AR cells + 2 uM doxorubicin) -5.74% | inhibition [7] 5.6% | inhibition [8] -9.02% | growth inhibition [9] 1.04% | growth inhibition [10] 5.56% | viability increase [11] -1.57% | viability [12] 100% | viability [13] 86.1% | inhibition [14] 0.22% | RAM network inhibition [15] -0.53%
87.5%: viability [1]
97.2%: viability [6, 16]

CCCCCn1c(CN2CCN(C(=O)c3ccco3)CC2)nc2c1c(=O)n(C)c(=O)n2C
96.5%: viability [1]
77.5%: viability [6, 17]
49.5%: viability [6, 16]
inactive: Her2 level [2] 103% | viability [3] 96.5% | viability [4] 92.8% | viability [5] 77.5% | differential viability (reversal) ([6]; H69AR cells + 2 uM doxorubicin) 27.9% | inhibition [7] -5.6% | inhibition [8] -5.83% | growth inhibition [9] -0.285% | growth inhibition [10] -8.78% | viability increase [11] -2.57% | viability [12] 93.6% | viability [13] 93.2% | inhibition [14] -0.2% | RAM network inhibition [15] 1.17%

COc1ccc(C)cc1S(=O)(=O)N1CCN(S(=O)(=O)c2cc(C)ccc2OC)CC1
95%: viability [6, 17]
110%: viability [1]
95.2%: viability [6, 16]
inactive: Her2 level [2] 114% | viability [3] 110% | viability [4] 96.5% | viability [5] 95% | differential viability (reversal) ([6]; H69AR cells + 2 uM doxorubicin) -0.24% | inhibition [7] -5.47% | inhibition [8] -9.03% | growth inhibition [9] -15.6% | growth inhibition [10] -26.2% | viability increase [11] -0.01% | viability [12] 93.8% | viability [13] 90.9% | inhibition [14] 2.31% | RAM network inhibition [15] 3%
